Hit rate of the full screen: of about 65,000 compounds, about 2,100 (3.2%) showed an effect of 50% or more. The median lay at about -52%. Many of the other results were omitted from the sample, so strong results are more common in it than they were.
System: Plasmodium falciparum
Assay: Screen against P. falciparum Asexual Blood Stage (ABS), at 5uM
Type: functional, Dd2
Details: tested at 5 uM

| SMILES | INHIBITION [%] |
| --- | --- |
| CC1=C[C@@H](CC#N)[C@H](C(C)C)C[C@H]1CC(=O)N1CCN(CCO)CC1 | 40 |
| CCN1CCO[C@@H]2CN(S(=O)(=O)c3cccs3)CC[C@@H]2C1 | 40.2 |
| OC1(CNCc2csc(-c3ncccn3)n2)CCCNC1 (stereo unspecified) | -26.6 |
| CC(C)N(C)Cc1cnc2n1CCN(C(=O)Cc1ccsc1)C2 | -45.1 |
| O=C(N[C@]12CC1CN(C(=O)c1ccco1)C2)c1cccc(F)c1 (stereo partly specified) | 27.4 |
| CCNC(=O)[C@@H]1C[C@H](N)CN1Cc1ccc(-c2ccccc2C#N)o1 | -5.25 |
| Cn1nc(C2CCCNC2)c2c(C(=O)NC3CC3)cc(C3CC3)nc21 (stereo unspecified) | -98.6 |
| COc1ccc2[nH]cc(CCNC(=O)C3CCCN(C(C)=O)C3)c2c1 (stereo unspecified) | -30 |
| CN1[C@H](Cn2cncn2)C[C@@H]2CN(Cc3ccsc3)CC[C@@H]21 | 38.2 |
| O=C(C1CC1)N1CCC2(CC1)COCCN2Cc1ccc(F)cc1 | -40.7 |
| COCC(=O)N1CCC2(C1)c1ccccc1S(=O)(=O)N2C (stereo unspecified) | -58.6 |
| Cc1cc(-c2cnc(N3CCCCCC3)nc2-c2cccnc2C)on1 | 3.45 |
| COc1ccc(C)cc1C(=O)NC(CC(=O)O)c1cccs1 (stereo unspecified) | -134 |
| Cc1n[nH]cc1CNCC1(c2ccc3c(c2)OCO3)CCOCC1 | -37.3 |
| Cc1cccc(CN2CCC3(CCCN(Cc4cnn(C)c4)C3)C2)n1 (stereo unspecified) | -21.5 |
| CN(C)CCCn1ccc(-c2cccc(-c3ccccn3)c2)n1 | 61 |
| COCC(=O)NC(C)c1sc(-c2ccccc2F)nc1C (stereo unspecified) | -22.6 |
| N#CCCN(C(=O)CN1CCCC1Cc1ccccc1)c1ccccc1 (stereo unspecified) | 22.1 |
| CC(C)Nc1ncnc2c1CCN(C(=O)c1ccncc1F)CC2 | -7.41 |
| OC1(CN2CCCCC2)CCN(c2ccc(C(F)(F)F)cn2)C1 (stereo unspecified) | 53.5 |
| CC(=O)N1CCC(c2ccnc(Nc3cncnc3)n2)CC1 | -18.6 |
| CC1(C(=O)NCc2cccnc2Oc2ccc(F)cc2F)CCCNC1 (stereo unspecified) | 21.1 |

| SMILES | INHIBITION [%] |
| --- | --- |
| c1ccc(-c2cc(CNCCN3CCOCC3)c3nnnn3c2)cc1 | -57.2 |
| Cc1nc2c(c(NC3CC3)n1)CCN(C(=O)CCO)CC2 | -79.7 |
| CC(=O)N1CCC(Oc2ccc(Cl)cc2C(=O)N2CCCO2)CC1 | -31 |
| Cc1cccc(CN2CCCC3(CCN(CC4CCCO4)CC3)C2)n1 (stereo unspecified) | 45.2 |
| Cc1ncc(CN(C)CC(O)c2ccc(Br)cc2)s1 (stereo unspecified) | 22.6 |
| CN(C)C(=O)CN1C(=O)CCC12CCN(Cc1cccs1)CC2 | -98 |
| CCn1ccnc1CN1CCCC1Cn1cc(C)cn1 (stereo unspecified) | 65.6 |
| O=C(NCC1(Sc2ccccc2)CC1)c1ccc(=O)[nH]n1 | -22.5 |
| CN(C)C(=O)c1cn2cc(-c3ccccc3Cl)n(CC3CC3)c(=O)c2n1 | 37.8 |
| CN(C)C(=O)[C@@]12CCO[C@@H]1CCN(Cc1ccc3c(c1)OCO3)C2 | -52.2 |
| Cc1nn(C)c(C)c1C1CCCN1Cc1nc2ccccc2n1C (stereo unspecified) | 1.9 |
| Cn1ccnc1CNC[C@H]1Cn2cc(-c3ccccc3)nc2CO1 | 56.4 |
| O=C(c1ccccc1)N1C[C@@H]2CCCO[C@@H]2[C@H](N2CCCC2)C1 | -41.1 |
| O=C(CC1CC1)N1CCO[C@H]2[C@H](OCCCn3cccn3)CC[C@@H]21 | -14.6 |
| Cc1ccc(C(=O)N2CCCC(c3cc(C(F)(F)F)[nH]n3)C2)o1 (stereo unspecified) | -50.8 |
| Cc1nc(-c2c(C)noc2C)cc(C2CCN(CC(=O)N(C)C)CC2)n1 | -74 |
| Cn1c(=O)cc(C(=O)NC(Cc2ccsc2)c2cccnc2)[nH]c1=O (stereo unspecified) | -41.8 |
| O=S(=O)(c1ccc(-c2cnco2)cc1)N1CCCC2(CCNCC2)CC1 | 8.22 |
| OC1CCN(c2ccnc(NCCN3CCc4ccccc4C3)n2)C1 (stereo unspecified) | -46.6 |
| O=C(NCC1CC1)Nc1ccc(OCC(F)(F)F)nc1 | 52.7 |
| Cc1nc(CN2CCCC(CCc3c(F)cccc3F)C2)c[nH]1 (stereo unspecified) | 43.1 |
| c1ccc(C2Cn3ccnc3CN2Cc2ncc[nH]2)cc1 (stereo unspecified) | -116 |

| SMILES | INHIBITION [%] |
| --- | --- |
| Cc1cc(C)n(C2CN(CC(O)c3ccc(S(C)(=O)=O)cc3)C2)n1 (stereo unspecified) | -123 |
| CN(C(=O)CSc1ncc[nH]1)C1CC1 | -11.8 |
| O=C1CC(CNc2cncc(Br)c2)c2ccccc2N1 (stereo unspecified) | 12.2 |
| CCn1nnc2c1C(COCCN(C)C)CN(Cc1ccc(C)s1)C2 (stereo unspecified) | 60.1 |
| COc1cc(F)ccc1-c1cc(N)ccn1 | 52.7 |
| COc1ccc(-n2cccn2)c(CN2CCC(O)(CO)CC2)c1 | -36 |
| O=C(c1cc(Cl)c[nH]1)N1CCCC(c2cc(C(F)(F)F)[nH]n2)C1 (stereo unspecified) | 20.5 |
| CN(C)c1nc2c(c(N3CCC4(CC3)CNC(=O)C4)n1)CCCC2 | -6.41 |
| Cc1ccc(C)c(OCc2nnc(SCC3CCCN(C)C3)o2)c1 (stereo unspecified) | 60.3 |
| CC(C)Cn1cncc1CNC(=O)c1cccc(CC2CCNCC2)c1 | -83.2 |
| CCc1cnc(N)nc1NCCCn1nc(C)nc1C | -44.2 |
| COc1ccc2nnc(CCCC(=O)NCc3ccccc3OC)n2n1 | -64.6 |
| CS(=O)(=O)C1(C(=O)NC2CCc3nccn3C2)CCCC1 (stereo unspecified) | -105 |
| COc1cc(C(C)NCc2cscn2)ccc1SC(F)F (stereo unspecified) | 52.5 |
| Cc1cc(C2NC(=O)CN2Cc2ccc(Br)cc2)cc(C)c1O (stereo unspecified) | -78.2 |
| CN(Cc1ccco1)[C@@H]1CN(CC2CCOCC2)[C@@H]2CCCO[C@H]12 | -0.241 |
| CC(C)NCc1cccnc1N1CCN(c2ccccn2)CC1 | 3.69 |
| Cn1c(CN2CCCCCC2)cc(=O)c(O)c1CN1CCCC1 | 60.2 |
| CC(C)(CNc1c(C#N)cnc2ccc(Cl)cc12)C(N)=O | 11.4 |
| Cc1ccnc(NCc2cn3nc(C)sc3n2)n1 | -114 |
| Cc1nc(COC[C@H]2CCC[C@]23CN(CC2CC2)CCO3)cs1 | 32.7 |
| O=C(NCC1CCCCC1)NC1CCCc2c1cnn2CCO (stereo unspecified) | -133 |

| SMILES | INHIBITION [%] |
| --- | --- |
| CCn1ncc(CN2C[C@@H]3CCCN3C[C@@H]2CCSC)c1C | -116 |
| CS(=O)(=O)NC[C@H]1Cn2c(-c3ccc(Cl)cc3)cnc2CO1 | 57.1 |
| Cc1nnc(N2C[C@@H](OCCCn3cccn3)[C@H]3OCCC[C@H]32)s1 | -31.4 |
| CC(C)(C)c1cn(C2CCN(C3CCSC3)CC2)nn1 (stereo unspecified) | -103 |
| COc1ccsc1C(=O)N1CCCC(n2cncn2)C1 (stereo unspecified) | -121 |
| Cc1c(Cl)c(C(=O)NN2CCOCC2)nn1C | -48.6 |
| C[C@@H](CO)NC(=O)c1ccc2nc(NS(C)(=O)=O)sc2c1 | -104 |
| CN(C)C(=O)CC1CC2(CCNCC2)c2cc(F)ccc21 (stereo unspecified) | -22.3 |
| CN(C)c1ccc(NC(=O)NCC2CCOC2)cn1 (stereo unspecified) | 33.3 |
| Cc1ccc(CN2Cc3c(C(=O)N(C)C)nn(C)c3C2)s1 | -70.8 |
| Cc1cc(C[C@@H]2CCC[C@H]2NCc2cc(F)ccc2F)on1 | 20.7 |
| CSc1ccc(-c2nc(CN3CCNCC3C)c(C)o2)cc1 (stereo unspecified) | 35.1 |
| COCCC(=O)N1C[C@H]2CN(Cc3cccnc3)C(=O)[C@H]2C1 | -55.2 |
| CN(C)CCN1CCO[C@H]2CCN(C(=O)c3cccs3)CC[C@@H]21 | -47.1 |
| O=C([C@H]1COC[C@H]2CN(C3CCCC3)C[C@H]21)N1CCCO1 | -99.5 |
| CCCn1ncc(CN(Cc2ccsc2)Cc2ccco2)c1C | -122 |
| Cc1ccc(C(=O)N2CCC(Oc3ccc(C)c(C)c3)CC2)c(=O)[nH]1 | -19.9 |
| CN(C)c1ncc(CNC(=O)Nc2ccccc2F)n1C | -31 |
| c1ccc2c(c1)N(CC1CCOC1)CC21CCN(c2cnccn2)CC1 (stereo unspecified) | 69.9 |
| Cc1cnc(N2CCC(OCCN3CCCCC3)C2)nc1C (stereo unspecified) | 23.5 |
| Cc1c(Cl)cccc1S(=O)(=O)N1CCC(S(=O)(=O)c2nncn2C)CC1 | -68.7 |
| CC(C)Cc1cc(CN2C[C@@H]3CC[C@H]2CN(Cc2cscn2)C3)n[nH]1 | 66.6 |

| SMILES | INHIBITION [%] |
| --- | --- |
| OC1(CNCc2cnc(N3CCOCC3)nc2)CCCCC1 | -74.5 |
| CCn1c(CN(C)Cc2cnc(C)s2)nc2c(F)cccc21 | -30.4 |
| CN(C)CCN(C)c1nc(CCc2ccccc2)nc2c1cnn2C | 51.9 |
| CO[C@@H]1CCN(S(=O)(=O)c2cccs2)[C@H]1Cc1cccnc1 | -8.97 |
| COc1cc(N2CCCC3(CCN(c4cccnc4)C3=O)C2)ncn1 (stereo unspecified) | -14.1 |
| CN(C)c1ncc(I)c(C2CCCCN2S(C)(=O)=O)n1 (stereo unspecified) | -17.7 |
| O=C(Cc1ccc2c(c1)CCCC2)N[C@@H]1CC[C@@H](n2ccnc2)[C@@H]1O | -119 |
| CCCN1CCc2c(C(=O)N(C)Cc3ccccn3)nn(C)c2C1 | -23.7 |
| Cc1nc2ccccc2nc1CN1CCCC1Cn1cccn1 (stereo unspecified) | 69.3 |
| O=C(NCCc1ccn(-c2ccccc2)n1)N1CCCC(CO)C1 (stereo unspecified) | -78.9 |
| COCCN1C[C@@H]2[C@@H](OC)CCN(Cc3cccs3)[C@@H]2C1 | 66.1 |
| Cc1cc(C)c(Cn2cncn2)cc1CN1CCC(CN)C1 (stereo unspecified) | 69 |
| CN1CCCc2c1nc1c(c2N)CCC1 | -49.7 |
| CN(C)C(=O)N1C[C@H]2CC[C@@H](C1)N(C/C=C/c1ccc(F)cc1)C2 | 57.8 |
| CN(C)C(=O)C1(Oc2ccc(Cl)cc2)CCNCC1 | 49.2 |
| COCC(=O)N1C[C@H]2CN(Cc3cccc(F)c3)C(=O)[C@H]2C1 | -63.1 |
| O=C(c1csc(-c2ccc(C(F)(F)F)cc2)n1)N1CCCNCC1 | -4.67 |
| CC(C1CCN(Cc2cccc(OC(F)F)c2)CC1)N1CCOCC1 (stereo unspecified) | 68.3 |

Source: ChEMBL document CHEMBL4513216, “Probing the Open Global Health Chemical Diversity Library for Multistage-Active Starting Points for Next-Generation Antimalarials” (ACS Infect Dis, 2020)
